# Only some compounds are listed: those with a hit (about 21% of all), similar ones and a draw of the others.
# DT40 TDP1 no CPT: qHTS for Inhibitors of human tyrosyl-DNA phosphodiesterase 1 (TDP1): qHTS in cells in absence of CPT; AID 686978, 2013; hit rate 15% among 420,000; DT40 Tdp1-/- hTDP1 cells, no CPT, ATP luminescence, 48 h; Potency, µM (highest dose often 46.2 µM), for inactives: at the highest dose activity change, negative = growth inhibition, most hits filed as inhibitors; also: potency is read from the fitted curve at half-maximal effect; nearly all actives have a fitted effect of over 55% in size
#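 A cellular qHTS used chicken DT40 cells lacking endogenous Tdp1 but carrying stably transfected human TDP1. Compounds were applied without camptothecin, and cell growth kinetics were judged by ATP-dependent luminescence after ≥48 hr.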
# DT40 TDP1 CPT: growth inhibition of DT40 Tdp1-/-;hTDP1 cells with camptothecin (screen for TDP1 inhibitors); chicken DT40 Tdp1-/-;hTDP1 cells + 20 nM CPT, ATP luminescence, 48 h; Potency, µM (highest dose often 46.2 µM), for inactives: at the top dose activity change, negative = growth inhibition, actives largely listed as inhibitors; hit rate 12% among 420,000; AID 686979; also: potency is read from the fitted curve at half-maximal effect; nearly all actives have a fitted effect of over 55% in size
#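 Chicken DT40 Tdp1-/- cells complemented with human TDP1, 400 cells/well, exposed to compounds plus 20 nM camptothecin for at least 48 h at 37 C; viability read as ATP content by CellTiter-Glo luminescence.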
# Gal4-VP16 FLuc: inhibits Gal4-VP16 luciferase reporter, ROR gamma counter-screen; Drosophila S2 Gal4-VP16 UAS-luciferase, luminescence, 20 h; Potency, µM (doses to about 53.6 µM), without a hit: top-dose activity, negative = inhibition, hits mostly inhibitors; hit rate 3.5% among 310,000;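 also: Gal4-VP16 expression switched on by copper sulfate through the metallothionein promoter; potency is read from the fitted curve at half-maximal effect; nearly all actives have a fitted effect of over 50% in size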
# RORg inh: inhibitors of mouse ROR gamma transcriptional activity | P51450 | Drosophila S2 Gal4-RORgamma UAS-luciferase reporter, 20 h | Potency, µM (series often up to 53.6 µM), for inactives: at the highest dose activity change, negative = inhibition, usual class: inhibitors | hit rate 5.4% among 310,000 | AID 2551; also: potency is read from the fitted curve at half-maximal effect; nearly all actives have a fitted effect of over 60% in size
# Target sequence (P51450 whole entry, looked up, the tested form may be a part): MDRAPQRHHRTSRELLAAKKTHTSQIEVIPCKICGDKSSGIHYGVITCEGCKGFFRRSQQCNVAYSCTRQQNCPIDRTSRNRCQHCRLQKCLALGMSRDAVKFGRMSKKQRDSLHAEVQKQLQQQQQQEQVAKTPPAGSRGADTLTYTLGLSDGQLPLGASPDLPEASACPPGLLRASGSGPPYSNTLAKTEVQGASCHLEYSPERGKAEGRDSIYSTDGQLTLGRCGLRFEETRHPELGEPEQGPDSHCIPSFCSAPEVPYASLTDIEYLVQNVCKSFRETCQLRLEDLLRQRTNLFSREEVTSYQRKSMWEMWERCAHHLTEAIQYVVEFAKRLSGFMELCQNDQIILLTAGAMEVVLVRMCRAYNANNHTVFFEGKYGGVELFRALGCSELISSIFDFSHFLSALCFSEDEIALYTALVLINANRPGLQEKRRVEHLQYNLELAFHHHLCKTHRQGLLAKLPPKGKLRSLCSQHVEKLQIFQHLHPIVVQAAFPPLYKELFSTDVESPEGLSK
#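 Stably transfected Drosophila Schneider cells are the test system, with ROR gamma fused to Gal4 and luciferase under UAS control; luminescence is read after 20 hr of 700 uM copper sulfate induction at ambient temperature.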
# ELG1 DNA repair: ELG1-dependent DNA repair inhibition. AID 504467. HEK293T ELG1-luciferase reporter, luminescence, 16 h; DNA damage induced by 5-fluorouridine. hit rate 2.3% among 330,000. Potency, µM (doses to about 46.1 µM), for inactives: at the highest dose activity change, negative = inhibition, actives largely listed as inhibitors; also: potency is read from the fitted curve at half-maximal effect; nearly all actives have a fitted effect of over 55% in size
#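 Step one: seed 2,000 cells per well. Step two: pin-transfer compound or DMSO alongside 5-fluorouridine. Step three: incubate 16 hr, 37 °C, 5% CO2. Step four: add ONE-Glo, wait 30 min, read luminescence.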
# IL-1B inflam inh: inhibitors of inflammasome signaling (IL-1 beta secretion); THP-1 LPS/ATP IL-1B secretion, AlphaLISA, 16 h; stronger effect = lower value; activity change, % at 57.5 µM; hit rate 4.7% among 360,000; in the data active = activity change below about -50%; inconclusive = mostly about -30% to -49%
#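 Secreted IL-1B measured by AlphaLISA bead assay after 16 h compound exposure of THP-1 cells; compounds (final up to 57.5 uM) added 1 h before LPS (250 ng/mL) and ATP (1.25 mM) stimulation; lower signal means less secretion.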
# * hit, by the source's call; ? = inconclusive; nt = no result given; [ ] = another dose, or the depositor's remark. Unless noted, calls follow the shape of the dose curve; as a rule, active = well fitted curve in the direction sought with a large enough effect; inconclusive = small, poorly fitted or top-dose-only effect, or another doubt; inactive = no such curve, though single readings can be large; an effect the other way counts as inactive or inconclusive. % is scaled to controls: 0 for no effect and ±100 for the full control effect.
SMILES,DT40 TDP1 no CPT,DT40 TDP1 CPT,Gal4-VP16 FLuc,RORg inh,ELG1 DNA repair,IL-1B inflam inh
O=C(OCC(=O)N1CCOCC1)c1cccc(S(=O)(=O)Nc2ccc(F)cc2)c1,-16%,-11%,nt,nt,-5%,5
COc1ccccc1Nc1cc2cc(Br)ccc2c(=O)[nH]1,5.2µM*,2.6µM*,nt,nt,nt,79
Nc1ccc2nc(-c3ccccc3)[nH]c2c1,?,?,?,13µM*,?,-2
CCOC(=O)N1CCC(NC(=O)c2cc3c(C)nc4ccccc4c3o2)CC1,21µM*,9.2µM*,-5%,-1%,13µM*,-1
CN(CC(=O)NCCc1ccc(S(N)(=O)=O)cc1)CC(=O)Nc1ccc(Cl)c(C(F)(F)F)c1,13µM*,13µM*,nt,nt,nt,?
Cc1cc(C)cc(CC(=O)N2CCC2(C)C(=O)NS(=O)(=O)c2cc(C)ccc2F)c1 (stereo unspecified),2%,5%,nt,nt,nt,2
Cc1ccc2cccc(NC(=S)NC(=O)c3ccccc3)c2n1,?,18µM*,7.9µM*,1.8µM*,4%,24
CCc1ccccc1N1CC23C=CC(O2)C(C(=O)O)C3C1=O (stereo unspecified),-22%,18µM*,-27%,9%,19%,-9
COc1ccccc1NC(=O)CSC1=Nc2ccccc2C2=NC(CCC(=O)NCc3ccco3)C(=O)N12 (stereo unspecified),16µM*,15µM*,nt,nt,nt,nt
Cc1ccc(NC(=S)N2CCCC2)cc1C,?,?,-18%,?,?,23
CC1(C)Cc2c(sc3nnn(CC(=O)Nc4ccccc4)c(=O)c23)CO1,?,1%,-4%,29%,?,15
C#CCCCO/N=C1/C[C@@H](O)[C@@H](O)[C@@H]2[C@H]3C(=O)N(c4ccc(F)cc4F)C(=O)[C@@H]3CC[C@@H]12,nt,nt,10%[10 µM],12%[10 µM],nt,nt
COc1ccc(OC)c(C(=O)c2ccc(C(=O)c3cc(OC)ccc3OC)cc2)c1,?,?,1%,-15%,?,-75*
COC(=O)[C@]1(C)N[C@H](c2ccc(-c3ccc(OC)cc3)cc2)[C@@H]2C(=O)N(C)C(=O)[C@@H]21,-14%,-9%,nt,nt,0%,-2
O=C(/C=C/c1ccccc1[N+](=O)[O-])c1ccc(F)cc1,18µM*,13µM*,-3%[10 µM],2%,?,?
Cc1ccc(S(=O)(=O)N2CCN(C(=O)Cc3ccc(S(=O)(=O)N4CCOCC4)s3)CC2)cc1,-19%,-19%,3%,-4%,-4%,3
CCOc1ccc(-c2nc(SCC(=O)NCCOC)c(-c3ccc(OC)c(OC)c3)[nH]2)cc1,?,-25%,nt,nt,nt,nt
N#Cc1cc2c(nc1SCC(=O)Nc1sc3c(c1C#N)CCC3)CCCC2,12µM*,?,14%,15%,23%,-60*
Fc1ccc(C2NC(=S)NC3=C2N2CCC3CC2)cc1 (stereo unspecified),-9%,6%,-26%,-28%,-10%,5
COc1cccc(CN(C)C(=O)c2ccc(S(=O)(=O)Nc3ccccc3C)cc2)c1OC,-46%,-27%,nt,nt,nt,-28
CCCn1nnnc1NCc1cccc(Cl)c1,1%,25%,0%,5%,-5%,-9
CSc1nc2ccccc2cc1/C=C(\C#N)c1cccc(Cl)c1,?,?,-5%,-36%,-28%,-2
O=c1c2ccccc2nc(/C=C/c2ccc(Br)cc2)n1CCO,23µM*,?,nt,nt,nt,-83*
CCN(CC)c1nc(C#N)nc(N2CCOCC2)n1,10µM*,10µM*,nt,nt,nt,nt
CCc1ccc(-c2cn(C3CCCCC3)c(=S)[nH]2)cc1,8.2µM*,?,?,0.71µM*,?,-68*
SMILES,DT40 TDP1 no CPT,DT40 TDP1 CPT,Gal4-VP16 FLuc,RORg inh,ELG1 DNA repair,IL-1B inflam inh
N/C(=N\OC(=O)c1ccccc1[N+](=O)[O-])c1cccnc1,-5%,-2%,3%,-36%,?,34
CCOC(=O)c1ccc(CSC(=N)N)o1,?,29µM*,-4%,1%,0%,-12
CNc1cccc(-c2ccccc2CO)n1,-10%,-24%,nt,nt,nt,0
CC(=O)c1ccc(NC(=O)c2sc(-n3nc(C)c(CCC(C)C)c3C)nc2C)cc1,?,-70%,nt,nt,nt,nt
CN(CC(=O)Nc1ccc(F)cc1)C(=O)COc1ccc(C(=O)c2ccccc2)cc1,21µM*,?,1%,43%,-21%,-18
CC(=O)Nc1ccc(Nc2cc(C)c3ccccc3n2)cc1,?,?,-2%,27%,2%,-92*
O=c1c(-c2ccccc2)nc2cnc(Oc3cccc(Cl)c3)nc2n1C[C@H]1CCCO1,-30%,-13%,-6%,43%,nt,nt
Cc1ccc2nc(-c3ccsc3)c(Nc3ccc(C(C)C)cc3)n2c1,-9%,-19%,nt,nt,nt,nt
CC(=O)Nc1ccc(S(=O)(=O)NC2(C(F)(F)F)C(=O)Nc3c2c(=O)[nH]c(=O)n3-c2ccc(C)cc2)cc1 (stereo unspecified),12%,-7%,nt,nt,nt,nt
COc1ccc2c(CC(=O)Nc3ccc4nc(N5CCOCC5)sc4c3)coc2c1,?,?,nt,nt,nt,59
CCN(c1ccc(OC)cc1)S(=O)(=O)c1nnc(NC(=O)CC(C)C)s1,2%,-20%,-9%,-22%,-3%,-53*
Cc1ccc2occ(/C=N/NC(N)=S)c(=O)c2c1,26µM*,?,4%,-32%,?,18
COc1cc2c(cc1NC(=O)COC(=O)[C@@H](NC(=O)c1ccccc1F)C(C)C)oc1ccccc12,21µM*,?,11µM*,10µM*,-24%,0
Cc1cc(-c2ccccc2)nc(N(C)NC(=O)c2ccc(Cl)cc2)c1S(C)(=O)=O,21µM*,15µM*,-20%,2%,?,-27
CCCS(=O)(=O)NC(=O)C1(C)CCCN(C(=O)c2cc3ccccc3s2)C1 (stereo unspecified),-1%,-10%,nt,nt,nt,55
O=C(CNCc1ccc(F)cc1)Nc1ccc(C(=O)N2CCCCC2)cc1,-4%,18%,2%,3%,-6%,7
CC(C)N1C(=O)S/C(=C\c2ccc(-c3ccc(Cl)c(C(=O)O)c3)o2)C1=O,?,?,2.5µM*,?,?,-3
CC(C)CCNC(=O)c1ccc(NC(=O)N2CCCCc3ccccc32)cc1,4%,5%,nt,nt,nt,nt

# Screening data as filed in PubChem.
